RECQ1 inh – inhibitors of human RECQ1 DNA helicase. AID 2549. RECQ1 DNA unwinding, red fluorescence kinetic read. Potency, µM (top dose mostly 57.3 µM), without a hit: top-dose activity, negative = inhibition, actives largely listed as inhibitors. 240,000 compounds, 0.54% hits. P46063;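 note: plate controls were vehicle for no effect and no enzyme for full effect; nearly all actives have a fitted effect of over 30% in size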
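50 nM RECQ1T1 preincubated 15 min with compound in Tris pH 8.0 buffer with MgCl2, DTT, Tween-20 and 2.5 ug/ml poly(dI-dC); started with 200 nM TAMRA/BHQ-2 forked duplex and 2 mM ATP. Unwinding read as fluorescence (525/598 nm), two reads 2 h apart.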
TDP1 block – TDP1 (human) enzyme inhibition. Q9NUW8. recombinant TDP1, AlphaScreen DNA substrate cleavage. Potency, µM (top dose mostly 130 µM), for inactives: top-dose activity change, negative = inhibition, actives largely listed as inhibitors. 350,000 compounds, 0.28% hits; note: nearly all actives have a fitted effect of over 40% in size
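Recombinant human Tdp1 (E. coli-expressed, 1 nM final) preincubated with compounds 15 min at room temperature, then 5'-biotin/3'-phosphotyrosine-FITC DNA substrate (15 nM final) added for 5 min. AlphaScreen beads (10 ug/ml final) added 10 min; cleavage lowers signal.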
FEN1 inh – blocks human flap endonuclease 1 | P39748 | Recombinant FEN1 flap cleavage, fluorescence, 15 min | Potency, µM (doses to about 114 µM), for inactives: top-dose activity change, negative = inhibition, most hits filed as inhibitors | 390,000 compounds, 0.35% hits; note: nearly all actives have a fitted effect of over 65% in size
Target sequence (P39748 whole entry, looked up): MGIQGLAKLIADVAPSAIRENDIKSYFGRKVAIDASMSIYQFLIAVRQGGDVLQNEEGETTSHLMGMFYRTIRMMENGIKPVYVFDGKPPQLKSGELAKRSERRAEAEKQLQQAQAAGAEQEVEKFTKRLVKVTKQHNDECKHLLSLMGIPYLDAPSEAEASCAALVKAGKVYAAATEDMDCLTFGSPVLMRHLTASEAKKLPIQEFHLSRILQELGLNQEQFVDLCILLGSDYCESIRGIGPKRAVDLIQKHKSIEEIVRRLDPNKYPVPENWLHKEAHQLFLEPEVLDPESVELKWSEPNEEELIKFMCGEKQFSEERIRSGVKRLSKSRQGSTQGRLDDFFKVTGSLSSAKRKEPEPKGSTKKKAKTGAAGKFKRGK
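Steps: FEN1 (10 nM) dispensed; compound added by pin tool; 15 min at room temperature; substrate added to 50 nM final; reads at 0 min and 15 min; data normalized and fitted (four-parameter Hill).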
BLM helicase inh – blocks DNA unwinding by human BLM helicase. recombinant BLM DNA unwinding, fluorescence dequenching. AID 2528. 350,000 compounds, 0.2% hits. Potency, µM (highest dose often 56.1 µM), for the others: at the highest dose activity change, negative = inhibition, actives largely listed as inhibitors;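 note: plate controls were vehicle for no effect and no enzyme for full effect; nearly all actives have a fitted effect of over 35% in size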
APE1 inh – inhibitors of human APE1 endonuclease; P27695; recombinant APE1, TAMRA/BHQ-2 abasic DNA cleavage fluorescence; 350,000 compounds, 0.35% hits; Potency, µM (titrated, usually from 65.8 µM), for inactives: at the highest dose activity change, negative = inhibition, most hits filed as inhibitors;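 note: plate controls were vehicle for no effect and reference inhibitor for full effect; nearly all actives have a fitted effect of over 55% in size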
Target sequence (P27695 whole entry, looked up): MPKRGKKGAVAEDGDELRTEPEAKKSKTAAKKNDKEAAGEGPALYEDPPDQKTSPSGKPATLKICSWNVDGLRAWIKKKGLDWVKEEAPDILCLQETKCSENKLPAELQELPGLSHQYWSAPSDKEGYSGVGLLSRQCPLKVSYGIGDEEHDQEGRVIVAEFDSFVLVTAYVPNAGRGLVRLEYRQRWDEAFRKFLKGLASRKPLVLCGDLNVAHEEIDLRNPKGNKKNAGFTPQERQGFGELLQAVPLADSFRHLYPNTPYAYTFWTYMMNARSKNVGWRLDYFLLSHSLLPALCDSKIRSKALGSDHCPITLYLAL
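Substrate: short duplex with […] THF abasic site, 5'-TAMRA and 3'-BHQ-2, 50 nM final. APE1 at 0.75 nM, preincubated 15 min RT with compound. Fluorescence increase from first to third read measured activity.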
Numbers without * were called inactive; i = inactive; ? = inconclusive; . = no result shown; [ ] = dose if it differs, or a comment. This is a sample that favours compounds with a hit; in the whole collection about 0.92% have one here. Calls come from the whole dose curve; as a rule, active = well fitted curve in the direction sought with a large enough effect; inconclusive = small, poorly fitted or top-dose-only effect, or another doubt; inactive = no such curve, though single readings can be large; an effect the other way counts as inactive or inconclusive. Unless noted, % is set by controls: 0 for no effect and ±100 for the full control effect; potency is the fitted concentration of half-maximal effect.

SMILES	RECQ1 inh	TDP1 block	FEN1 inh	BLM helicase inh	APE1 inh
O=C(CSc1ccc([N+](=O)[O-])cn1)Nc1ccc2[nH]c(=O)[nH]c2c1	.	0%	-9%	-9%	7%
COC(=O)CSc1nc2c(c(-c3ccco3)c1C#N)CCCC2	35µM*	.	3%	-28%	-8%
COc1ccc(OC)c(S(=O)(=O)NCCc2sc(-c3ccc(C)cc3)nc2C)c1	.	9%	-8%	-2%	.
COc1cc2nc(N3CCCCC3)nc(NC3CCN(Cc4ccccc4)CC3)c2cc1OC	.	.	40µM*	.	.
COc1ccc(/C=C/c2cccc[n+]2C)c(O)c1	.	.	15%	-15%	2%
N#Cc1nc(Nc2ccc(-c3ccccc3)cc2)nc(NC2CCCC2)n1	.	1%	.	.	.
Cc1c(NS(=O)(=O)c2ccccc2)cc(C(C)C)c(O)c1S(=O)(=O)c1ccc(Cl)cc1	.	3%	-4%	-16%	.
O=C(CNC(=O)c1ccncc1)OC(C(=O)Nc1cc(C(F)(F)F)ccc1Cl)c1ccccc1 (configuration not stated)	.	0%	.	.	.
COc1ccc(N2C(=O)C3CC(C)=C(C)CC3C2=O)c(OC)c1 (configuration not stated)	-2%	0%	0%	-4%	3%
CCc1cccc(C)c1NC(=O)C1CCN(S(=O)(=O)c2cccc3nonc23)CC1	.	4%	89µM*	-5%	.
N#CN1CCC(N[S+](=O)([O-])c2cccc(F)c2)CC1	.	1%	.	.	.
O=C(Cn1ncn2nc(-c3cccs3)cc2c1=O)NCc1ccccc1Cl	.	6%	15%	-1%	.
CCCC[C@@H](C)/C=C(C)/C=C(\C)C(=O)NC1=C[C@@](O)(/C=C/C=C/C=C/C(=O)NC2=C(O)CCC2=O)[C@@H]2O[C@@H]2C1=O	?	-2%	.	?	?
O=C(NCCc1ccc(Cl)cc1)c1ccc(Cn2c(=O)[nH]c3ccccc3c2=O)cc1	.	28µM*	-7%	-29%	0%
N#Cc1c(-c2cccc(Br)c2)no[n+]1[O-]	.	.	.	.	-10%
O=C1OC(c2cccs2)=N/C1=C/c1ccc(-c2cccc(C(=O)O)c2)o1	?	?	40µM*	110%	18µM*
COc1ccc(C2Nc3ccccc3C(=O)N2Cc2ccccc2)cc1COc1ccc(F)cc1 (configuration not stated)	.	1%	.	.	.
C#CCOCCOCCOCCNc1nc(N2CCN(C(=O)CCCCCCCCCCNC(=O)[C@H]([C@@H](C)CC)n3cc(CCCCN=C(N)N)nn3)CC2)nc(N2CCN(C(=O)CCCCCCCCCCNC(=O)[C@H]([C@@H](C)CC)n3cc(CCCCN=C(N)N)nn3)CC2)n1	.	-2%	.	.	?
Cc1ccc(CNc2ccc(O)cc2)cc1	-11%	5%	?	25µM*	-9%
CCOC(=O)C1=C(C)N(c2ccc(C)cc2)C(=O)/C1=C\c1ccc(O)c(OC)c1	-14%	.	?	-7%	-12%
COc1cccc(-c2nc(SCC(=O)Nc3nc(-c4ccccc4)c(C)s3)[nH]c(=O)c2C#N)c1	17%	4%	0%	-6%	18%
O=C1c2ccccc2C(=O)N1c1cccc(N2C(=O)c3ccccc3C2=O)n1	.	0%	-5%	.	.
O=C1/C(=C\c2ccco2)SC(=S)N1C1CCS(=O)(=O)C1 (configuration not stated)	?	-5%	-27%	-15%	20µM*
O=C1CCc2cc(S(=O)(=O)Nc3ccc(Cl)c(Cl)c3)ccc2N1	.	1%	.	.	.
O=C(Nc1cc(C(F)(F)F)ccc1Cl)C(O)Cc1ccccc1 (configuration not stated)	.	-6%	.	.	.
SMILES	RECQ1 inh	TDP1 block	FEN1 inh	BLM helicase inh	APE1 inh
CCOc1ccccc1-c1nc(SCC(=O)c2ccc(OC)c(Br)c2)n[nH]1	.	9%	-4%	-2%	.
Cc1cc(NCCCCCCCNc2cc(C)nc3cc([N+](=O)[O-])ccc23)c2ccc([N+](=O)[O-])cc2n1	.	.	45µM*	.	.
COc1cc(-c2no[n+]([O-])c2C#N)cc(OC)c1OC	.	.	.	.	-4%
O=C(/C=C\c1ccc(O)c(O)c1)O[C@@H](Cc1ccc(O)c(O)c1)C(=O)O	-16%	.	.	-1%	2.5µM*
N#Cc1c(-c2ccc3c(c2)OCO3)no[n+]1[O-]	.	.	.	.	7%
CCN[C@@H]1C[C@H](N)[C@@H](OC2OC(CN)=CCC2N)[C@H](O)[C@H]1O[C@H]1OC[C@](C)(O)[C@H](NC)[C@H]1O (some centres not stated)	.	.	.	.	1%[21 µM]
O=C(O)CN1C(=O)/C(=C/c2ccc(SCc3ccccc3)o2)SC1=S	25µM*	.	-19%	126%	28µM*
Cc1ccc(Cl)cc1NC(=O)C(=O)NCCc1sc(-c2ccc(F)cc2)nc1C	.	5%	-5%	1%	.
O=c1[nH]c2ccc(S(=O)(=O)N3CCN(c4ccccc4)CC3)cc2[nH]c1=O	-9%	-12%	56µM*	?	-5%
O=C(Nc1cccc([N+](=O)[O-])c1)c1cc2ccccc2cc1O	-22%	3%	5%	-27%	28µM*
Cc1ccc(SC2=NS(=O)(=O)c3ccccc32)c(C)c1	.	1%	-25%	.	.
N=C(N)c1ccc(N=Nc2c(O)ccc3c2[nH]c2ccccc23)cc1	.	.	28µM*	.	.
Cc1ccc(CCNc2nc3ccccc3c3nc(-c4ccccc4)nn23)cc1	.	-1%	3%	-3%	.
O=C(NCc1ccco1)C(=O)NCC1OCCN1S(=O)(=O)c1ccc(F)cc1 (configuration not stated)	i	-1%	2%	-5%	-2%
O=C(O)C1C2C=CC3(O2)C1C(=O)N1c2ccccc2C2OCCC2C13 (configuration not stated)	0%	40µM*	-2%	-5%	?
c1cc(N2CCCCC2)nc(N2CCCCC2)n1	.	.	-7%	.	.
C(=N\Nc1nc(-c2ccccc2)cs1)/c1cccnc1	-21%	5%	2%	-8%	21%
COc1cc(/C=C/C(=O)OCC(=O)Nc2ccc(Cl)cn2)ccc1O	.	28µM*	11%	.	?
O=C(COc1ccccc1Cl)Nc1cc(NC(=O)COc2ccccc2Cl)cc(C(=O)O)c1	.	35µM*	4%	-23%	-25%
O=C(O)C(Cc1ccccc1)N1C(=O)/C(=C/c2ccccc2)SC1=S (configuration not stated)	9%	0%	-3%	0%	-2%
O=C(O)C(c1ccccc1)N1C(=O)/C(=C\c2ccc(-c3ccccc3Cl)o2)SC1=S (configuration not stated)	.	.	50µM*	?	?
CCOc1nc(NC(=O)NS(=O)(=O)Oc2ccccc2)nc(-c2ccccc2)n1	.	-1%	-2%	2%	.
COc1ccc(NC(=O)CSc2nc(NS(=O)(=O)c3ccccc3)cc(=O)[nH]2)cc1	14µM*	.	56µM*	?	?
COc1ccccc1Nc1nc(-c2sc(N)nc2C)cs1	.	.	12%	-5%	21%
Cc1cc2c(s1)c1cnn(Cc3cccc(F)c3F)c(=O)c1n2C	.	-4%	.	.	.
COCCN(C(=O)COC(=O)Cc1coc2cc3c(cc12)CCC3)c1c(N)n(Cc2ccccc2)c(=O)[nH]c1=O	.	13µM*	3%	.	9.5µM*
